Measurements published in the supplement of paper PMC7156485.
Where “and” joins values, the source holds several entries; their conditions need not be identical. Identical values can stand only once. Counter-ions that a name gives are not always drawn. ± gives the standard deviation of the averaged measurements.

tested on: TDF; assay: cell number relative to DMSO (% of DMSO); higher = more cells (less growth inhibition / toxicity); details: concentration: 10 µM; 24 h
Procedure, shortened: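 Six fields per well were imaged at ×10 after the cells were fixed in 3.7% formaldehyde and stained with a rabbit anti-H1.0 antibody, an AlexaFluor 647 secondary and DAPI. The HCC1569 and TDF cells had been plated at 800 per well in 384-well plates (RPMI, 10% FBS) and treated in triplicate with compounds at 10 µM for 24 h at 37 °C. The values are the median of replicates of H1.0 nuclear intensity or cell number, as percent of the plate control. Smoothing for positional effects was applied to HCC1569 data.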
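Further: TDF denotes transformed human dermal fibroblasts of mesenchymal origin.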

Compound	cell number
O=C(O)c1ccccc1Nc1cccc(C(F)(F)F)c1 [Flufenamic acid]	105
CN(C)CCOC(C)(c1ccccc1)c1ccccn1.O=C(O)CCC(=O)O (stereo not given) [Doxylamine succinate]	101
Br.CCSC(=N)N [S-Ethylisothiourea hydrobromide]	109
NCC1OC(OC2C(CO)OC(OC3C(O)C(N)CC(N)C3OC3OC(CN)C(O)C(O)C3N)C2O)C(N)C(O)C1O (stereo not given) [Neomycin]	93.4 ± 5.1
CN(c1ncccc1CNc1nc(Nc2ccc3c(c2)CC(=O)N3)ncc1C(F)(F)F)S(C)(=O)=O	32.3
O=C(O)C1=CC(=C(c2ccc(O)c(C(=O)O)c2)c2ccc(O)c(C(=O)O)c2)C=CC1=O [Aurintricarboxylic acid]	113
CCCCCC=CCC=CC=CC=CC(SCC(N)C(=O)NCC(=O)O)C(O)CCCC(=O)O (stereo not given) [Leukotriene D4]	99.8
CC(=O)Oc1ccccc1C(=O)Nc1ncc([N+](=O)[O-])s1 [2-{[(5-nitro-1,3-thiazol-2-yl)amino]carbonyl}phenyl acetate]	95.5
C=CCn1c(=O)c2c(nc(-c3ccc(S(=O)(=O)O)cc3)n2C)n(C)c1=O [1-Allyl-3,7-dimethyl-8-p-sulfophenylxanthine]	108
c1ccc2c(-c3ccncc3)c[nH]c2c1 [Rho Kinase Inhibitor III, Rockout]	106
CS(=O)(=O)O.O=C1Nc2ccc(-c3cccnc3)cc2C1=Cc1ccc[nH]1 [JAK3 Inhibitor VI]	47.7
CNc1cc2c(Nc3cccc(Br)c3)ncnc2cn1	95.7
COc1ccc2c(c1)c(CC(=O)O)c(C)n2C(=O)c1ccc(Cl)cc1 [Indomethacin]	106 ± 20
COc1ccccc1O [Guaiacol]	107
CN(C)c1ccc(C=C2C(=O)Nc3ccccc32)cc1	86.6 and 102 and 98.2
Cc1cc(C(C)(C)C)c(O)c(C)c1CC1=NCCN1.Cl [Oxymetazoline hydrochloride]	107
O=C(O)Cc1c[nH]c2ccc(O)cc12 [5-Hydroxyindolacetic acid]	99.5
COc1cc2ncc(-c3ccccc3)nc2cc1OC	94.5
CCC1OC(=O)C(C)C(OC2CC(C)(OC)C(O)C(C)O2)C(C)C(OC2OC(C)CC(N(C)C)C2O)C(C)(O)CC(C)C(=NOCOCCOC)C(C)C(O)C1(C)O (stereo not given) [Roxithromycin]	98.4
Cc1ccccc1CNc1ncnc2c1ncn2C1OC(CO)C(O)C1O (stereo not given) [Metrifudil]	94.5

Compound	cell number
O=C1c2cccc(O)c2C(=O)c2c(O)cc(CO)cc21 [Aloe-emodine]	89.9
C=CCc1ccc(O)c(-c2ccc(O)c(CC=C)c2)c1 [Honokiol]	107
C#CC1(O)CCC2C3C(C)CC4=C(CCC(=O)C4)C3CCC21C (stereo not given) [Tibolone]	96.7
Cl.NC(=NCc1ccccc1)NC(=O)c1nc(Cl)c(N)nc1N [Benzamil hydrochloride]	105
CCN(Cc1ccccc1)C(=O)Cn1c(=O)n(C)c2cnc(-c3ccccc3)nc21	17.6
O=C1NC(C(=O)O)CS1 (stereo not given) [Procysteine]	110
O=C(O)c1cn(C2CC2)c2cc(N3C[C@@H]4C[C@H]3CN4)c(F)cc2c1=O	109
O=C(NCCO)c1cc(C(=O)NCCO)cc(C(=O)NCCO)c1	104
CCCCCCCCCCCCCCCC(O)C(N)CO (stereo not given) [Dihydrosphingosine]	94.5
C[N+]1(CCCCC[N+]2(C)CCCC2)CCCC1.O=C([O-])C(O)C(O)C(=O)O.O=C([O-])C(O)C(O)C(=O)O [Pentolinium di[L(+)-tartrate]]	110
CCCCCCCCCCCCCCCCOCC(CO)OC (stereo not given) [1-Hexadecyl-2-O-methyl-glycerol]	109
CC1C(=O)OC2CC34C5CC(C(C)(C)C)C36C(OC(=O)C6O)OC4(C(=O)O5)C21O (stereo not given) [Ginkgolide A]	99 ± 3
CCOC(=O)C1=C(C)NC(C)=C(C(=O)OC)C1c1cccc(Cl)c1Cl (stereo not given) [Felodipine]	117.1 ± 0.85
CC(=O)OC1CC2(C)C(CC(O)C3C4(C)CCC(O)C(C)C4CCC32C)C1=C(CCC=C(C)C)C(=O)[O-].[Na+] (stereo not given) [Fusidic acid sodium]	113
CN1C(CC(=O)c2ccccc2)CCCC1CC(O)c1ccccc1.Cl (stereo not drawn) [alpha-Lobeline hydrochloride]	108
Cc1cc(CS(=O)(=O)c2ccccc2)cc(OCc2ccc(CN3CCC[C@@H]3CO)cc2)c1 [PF-543 hydrochloride]	90.2
OCC1OC(n2cnc3c(Nc4ccccc4)ncnc32)C(O)C1O (stereo not given) [N6-Phenyladenosine]	118
OCCN1CCN(CCCN2c3ccccc3Sc3ccc(Cl)cc32)CC1 [Perphenazine]	90.8
C=CCc1ccc(O)c(-c2cc(CC=C)ccc2O)c1 [Magnolol]	98.2
CCc1c(CC(N)=O)c2cc(OCCCP(=O)(O)O)ccc2n1Cc1ccccc1	104
